HCV inhibitor – blocks hepatitis C virus; Huh7.5.1 HCVcc-Cre infection, luciferase reporter, 44 h; 3.4% of 340,000 active; AID 651820; Potency, µM (top dose mostly 41.8 µM), inactives show at the top dose activity change, negative = inhibition, actives largely listed as inhibitors; active = well fitted inhibition curve with a large enough effect; inconclusive = small, poorly fitted or top-dose-only effect, or another doubt; inactive = no such curve, though single readings can be large or run the other way
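A cell-based infection assay in which seeded cells (1,000 per well) receive test compound after 4 h, are inoculated with HCVcc-Cre at approximately 0.5 moi, and are incubated 44 h before luminescence detection.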
Marburg entry inh – blocks Marburg virus binding to or entry into cells. Marburg virus pseudotyped entry inhibition, cell reporter. Potency, µM (top dose mostly 37.8 µM), for the others: top-dose activity change, negative = inhibition, actives largely listed as inhibitors. 1.8% of 300,000 active; calls by dose curve; tested in HEK293 cells
LASV entry inh – blocks Lassa virus binding to or entry into cells | 1.2% of 300,000 active | Lassa virus pseudotype entry inhibition, cell reporter | Potency, µM (highest dose often 37.9 µM), for inactives: at the highest dose activity change, negative = inhibition, actives largely listed as inhibitors; calls by dose curve; tested in HEK293 cells; note: nearly all actives have a fitted effect of over 50% in size
Vaccinia Venus – inhibitors of vaccinia virus (Venus reporter); Vaccinia virus Venus reporter expression, fluorescence; AID 720580; Potency, µM (top dose mostly 36.5 µM), without a hit: top-dose activity change, negative = inhibition, most hits filed as inhibitors; 0.46% of 330,000 active; calls by dose curve; tested in A549 cells; note: nearly all actives have a fitted effect of over 30% in size
Vaccinia mCherry – inhibitors of vaccinia virus infection (mCherry reporter signal); Vaccinia virus mCherry reporter infection, fluorescence; Potency, µM (highest dose often 36.5 µM), inactives show at the highest dose activity change, negative = inhibition, hits mostly inhibitors; 0.63% of 310,000 active; AID 720579; calls by dose curve; tested in A549 cells; note: nearly all actives have a fitted effect of over 35% in size
FMDV inh – blocks foot and mouth disease virus. AID 1159524. Potency, µM (series often up to 57.9 µM), for inactives: at the top dose activity change, negative = inhibition, usual class: inhibitors. FMDV antiviral cell-based qHTS. 1.2% of 410,000 active; calls by dose curve; tested in HEK293T cells; note: read-out not given here; nearly all actives have a fitted effect of over 45% in size
* = called active by the depositor; [ ] = remark or other dose. Shown are actives, neighbours in structure and some others; about 5.3% of the full set was active somewhere. % is set by controls: 0 for no effect and ±100 for the full control effect; potency is the fitted concentration of half-maximal effect.

Screening O=C(CSC1=NS(=O)(=O)c2cc(Cl)ccc2N1)c1ccc(Cl)cc1 returned HCV inhibitor 19.0%, Marburg entry inh 0.9%[46.1 µM], LASV entry inh inconclusive, Vaccinia Venus -5.8%, Vaccinia mCherry -14.5% and FMDV inh 9.1%.
Screening O=C(Nc1cccc(C(F)(F)F)c1)N1CCC(c2nc(-c3ccc(F)cc3)no2)CC1 returned HCV inhibitor 11.2µM*, Marburg entry inh inconclusive, LASV entry inh 22.7%[14.3 µM], Vaccinia Venus inconclusive, Vaccinia mCherry inconclusive and FMDV inh inconclusive.
`CC(C)c1c(C(=O)N(C)CC2CCCN(C)C2)cnn1-c1nccc(-c2cccs2)n1` (centres undefined) gave Vaccinia Venus -16.0%, Vaccinia mCherry -20.3% and FMDV inh 9.5%.
For CC1CCCCC1S(=O)C1=C(C(=O)O)CCCC1 (centres undefined) the results were Marburg entry inh 6.8%[46.1 µM].
COc1cc(NC(=O)c2ccccc2Cl)ccc1NC(=O)c1ccco1 was read as HCV inhibitor -41.0%, Marburg entry inh 19.2%, LASV entry inh -22.6%, Vaccinia Venus inconclusive, Vaccinia mCherry 14.1µM* and FMDV inh 15.5%.
For CN(Cc1ccco1)C(=O)c1cccc(S(=O)(=O)N2CCN(Cc3ccccc3)CC2)c1 the results were Vaccinia Venus -4.6%, Vaccinia mCherry inactive and FMDV inh -23.2%.
`Cc1cccc(OCCC(=O)Nc2ccc(S(=O)(=O)N3CCCC3)cc2)c1` gave HCV inhibitor inconclusive, Marburg entry inh inconclusive, LASV entry inh -29.4%, Vaccinia Venus -29.0% and FMDV inh inconclusive.
For O=C(NCc1ccco1)c1cccc2c1C(=O)c1ccc(N3CCC(N4CCCCC4)CC3)cc1S2(=O)=O the results were Vaccinia Venus -8.3%, Vaccinia mCherry -8.2% and FMDV inh -21.2%.
O=C(/C=C/c1ccco1)Nc1ccc(Oc2ccc(Cl)cc2)cc1 was read as HCV inhibitor 8.91µM*, Marburg entry inh inconclusive, LASV entry inh inconclusive, Vaccinia Venus inconclusive, Vaccinia mCherry inconclusive and FMDV inh inconclusive.
For O=C1c2ccccc2C(Nc2ccc(-c3nc4ccccc4[nH]3)cc2)N1Cc1ccco1 (centres undefined) the results were HCV inhibitor 10µM*, Marburg entry inh -0.1%, Vaccinia Venus inconclusive, Vaccinia mCherry -12.2% and FMDV inh 0.0%.
Screening C=Cc1ccc(Cn2c(=O)n(-c3cccc(Cl)c3)c(=O)c3c4c(sc32)CN(C(C)=O)CC4)cc1 returned Marburg entry inh 26.8%[46.1 µM], Vaccinia Venus -11.6%, Vaccinia mCherry -29.1% and FMDV inh -18.1%.
For Cc1ccc2cc(C=C(C#N)C#N)c(N3CCCCC3)nc2c1 the results were HCV inhibitor inconclusive, Marburg entry inh -23.4%, LASV entry inh 21.4%, Vaccinia Venus -9.5% and Vaccinia mCherry -18.8%.
Screening Cc1nn(-c2ccccc2)c(C)c1-c1nnc(-c2c(C)nn(-c3ccccc3)c2C)o1 returned HCV inhibitor inconclusive, Marburg entry inh inconclusive, LASV entry inh inconclusive, Vaccinia Venus -1.2%, Vaccinia mCherry -12.0% and FMDV inh 31.6µM*.
Screening CCCC(C(=O)NC1CCCC1)N(C(=O)Cn1nnc(-c2ccc(C)o2)n1)C1CCCC1 (centres undefined) returned HCV inhibitor -15.5%, Marburg entry inh 25.9µM*, LASV entry inh inconclusive and FMDV inh -12.7%.
CSc1ncnc2c1cnn2-c1ccc(C)cc1C was read as HCV inhibitor 7.5%, Marburg entry inh -17.0%, LASV entry inh 25.6%, Vaccinia Venus 3.2%, Vaccinia mCherry inactive and FMDV inh 0.0%.
For Cc1cccc(OCCC(=O)Nc2ccc(C)c(S(=O)(=O)N3CCCCC3)c2)c1 the results were HCV inhibitor 3.16µM*, Marburg entry inh inconclusive, LASV entry inh inconclusive, Vaccinia Venus inconclusive, Vaccinia mCherry inconclusive and FMDV inh -8.6%.
Screening Cc1cc(NC(=O)CSc2nc3c(sc4ccccc43)c(=O)n2CCCN2CCOCC2)n[nH]1 returned HCV inhibitor 5.62µM*, Marburg entry inh -14.8%, LASV entry inh inconclusive and FMDV inh 32.9%.
For COc1ccc(CCNc2nc(-c3ccncc3)cs2)cc1OC the results were HCV inhibitor -22.8%, Vaccinia Venus -7.6%, Vaccinia mCherry -18.7% and FMDV inh inconclusive.
`CC1(C)C2CC[C@]3(C)C(CC=C4[C@@H]5C[C@@](C)(CO)[C@@H](O)C[C@]56C[C@@H](OC6=O)[C@]43C)[C@@]2(C)CC[C@@H]1O` (some centres undefined) gave HCV inhibitor 1.26µM*, Vaccinia Venus -2.1%, Vaccinia mCherry 0.0% and FMDV inh -15.9%.
`COc1cccc(-c2noc(C3CCCN(C(=O)CC(C)(C)C)C3)n2)c1` (centres undefined) gave HCV inhibitor 10µM* and FMDV inh 5.2%.
Screening Cc1cc(C(=O)Nc2ccc(Nc3ccccc3)cc2)ccc1[N+](=O)[O-] returned HCV inhibitor 11.2µM*, Marburg entry inh -0.2%, LASV entry inh 2.4%, Vaccinia Venus inconclusive, Vaccinia mCherry inactive and FMDV inh -23.3%.
Cc1cc(Cl)ccc1OCC(=O)NCC(c1cccs1)N1CCOCC1 (centres undefined) was read as HCV inhibitor 10µM*, Marburg entry inh inconclusive, LASV entry inh inconclusive, Vaccinia Venus -25.1%, Vaccinia mCherry -13.2% and FMDV inh 31.6µM*.
Cc1ccccc1NC(=O)CSc1ncc2c(n1)-c1ccccc1N(C)S2(=O)=O was read as LASV entry inh -14.3%[46.1 µM], Vaccinia Venus -11.0%, Vaccinia mCherry -6.3% and FMDV inh -15.9%.
CCOc1ccccc1CN1CCCC(c2nc(C)ncc2-c2ccc(F)cc2)C1 (centres undefined) was read as Vaccinia Venus -5.5%, Vaccinia mCherry -19.6% and FMDV inh -10.0%.
Cc1ccccc1N=C1NN=C(c2ccccc2F)CS1 was read as HCV inhibitor inconclusive, Marburg entry inh 14.6µM*, LASV entry inh inconclusive and FMDV inh -3.4%.
Clc1ccc(Cl)c(OCCCCN2CCNCC2)c1 was read as HCV inhibitor inconclusive, Marburg entry inh 11.2µM*, LASV entry inh inconclusive, Vaccinia Venus -20.0%, Vaccinia mCherry -6.9% and FMDV inh -5.6%.
O=C(Nc1nonc1NC(=O)c1cccs1)c1cccs1 was read as HCV inhibitor 3.98µM*, Marburg entry inh inconclusive, LASV entry inh 8.91µM*, Vaccinia Venus inconclusive, Vaccinia mCherry inconclusive and FMDV inh inconclusive.
COc1ccc(/C=C(/C(=O)c2cccs2)N2C=CC=CC2=C(C#N)C#N)cc1 was read as HCV inhibitor inconclusive, Marburg entry inh -1.1% and FMDV inh -17.9%.
For Clc1cccc(N/N=C/c2ccc(N3CCOCC3)cc2)c1 the results were HCV inhibitor -27.7%, Marburg entry inh 16.8%, LASV entry inh 11.9%, Vaccinia Venus -7.0%, Vaccinia mCherry -8.6% and FMDV inh 28.1%.

Bioassay records (PubChem)
